Experimental data: PubChem BioAssay (EPA / NIEHS)
Active and inactive are the calls of the source. The calls were made as follows: active = hit-call score of the fitted dose curve at least 0.9, where 1 is the maximum; inactive = score below 0.9.

experiment: APR_HepG2_MitoMembPot_72hr: Apredica 72-hour HepG2 Assay for Mitochondrial Membrane Potential (AID 2282917); settings: imaging, actives raise or lower the signal
Outline: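 HepG2 cells dosed 72 hr with compound at 0.39–200 uM in duplicate, 0.5% v/v DMSO final. Mitochondria stained with 250 nM MitoTracker Red CMXRos for 30 min before formaldehyde fixation, imaged by high-content fluorescence; bidirectional fit versus DMSO.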

| SMILES | outcome | AC50 |
| --- | --- | --- |
| CC(C)(C)CC(C)(C)c1ccc(O)c(-n2nc3ccccc3n2)c1 | inactive | – |
| CC(=O)NC1(c2cccc(F)c2)CCN(CC[C@@]2(c3ccc(Cl)c(Cl)c3)CN(c3ccccc3)C(=O)CO2)CC1 | inactive | – |
| CCc1ccc(CCOc2ccc(CC3SC(=O)NC3=O)cc2)nc1 (stereo not given) | inactive | – |
| CCOC(=O)CC(O)(CC(=O)OCC)C(=O)OCC | inactive | – |
| Oc1cc2ccccc2c2ccccc12 | – | 38.2 µM (active) |
| CC[C@H](C)[C@@H](C(=O)O)n1sc2ccccc2c1=O | inactive | – |
| CCCCC[C@H](O)CC(=O)CCc1ccc(O)c(OC)c1 | inactive | – |
| CN1CCN(c2ccccc2/C=C2\SCCN(c3ccc(Cl)c(Cl)c3)C2=O)CC1 | inactive | – |
| Cc1oc(-c2ccccc2)nc1CCOc1ccc(C[C@H](Nc2ccccc2C(=O)c2ccccc2)C(=O)O)cc1 | – | 120 µM (active) |
| CCc1nn(C2CCCCC2)c2cc(C3(C#N)CCC(C(=O)O)CC3)ccc12 (stereo not given) | inactive | – |
| CC[C@H](c1ccc(O)cc1)[C@@H](CC)c1ccc(O)cc1 | inactive | – |
| N#C[C@@H]1CC(F)(F)CN1C(=O)CNC1CC2CCC(C1)N2c1ncccn1 (stereo not given in full) | inactive | – |
| CCCCCCCCCCCCc1ccccc1S(=O)(=O)O | inactive | – |
| OCCC(F)(F)C(F)(F)C(F)(F)C(F)(F)C(F)(F)C(F)(F)C(F)(F)C(F)(F)F | inactive | – |
| C[C@@H]1C[C@H]2[C@@H]3CCC4=CC(=O)C=C[C@]4(C)[C@@]3(F)[C@@H](O)C[C@]2(C)[C@@]1(O)C(=O)COP(=O)(O)O | – | 45.1 µM (active) |
| COCC(C)O (stereo not given) | inactive | – |
| OC1CCCCC1 | inactive | – |
| O=[N+]([O-])c1ccc(O)cc1 | inactive | – |

| SMILES | outcome | AC50 |
| --- | --- | --- |
| CC(C)(C)c1cc(C(C)(C)C)c(O)c(C(C)(C)C)c1 | inactive | – |
| O=C(OCCOCCOC(=O)c1ccccc1)c1ccccc1 | inactive | – |
| CCC(C)(C)C1CCC(O)CC1 (stereo not given) | inactive | – |
| Cc1cc(CCN2CCN(c3nsc4ccccc34)CC2)cc2c1NC(=O)CC2(C)C | inactive | – |
| c1ccc2cc3c(ccc4ccccc43)cc2c1 | – | 73.6 µM (active) |
| CCCOC(=O)c1ccc(O)cc1 | inactive | – |
| CN1CCC[C@H]1c1cccnc1 | inactive | – |
| NC(=O)N(O)[C@@H]1C=C[C@H](Oc2cccc(Oc3ccc(F)cc3)c2)C1 | inactive | – |
| COC(=O)CCCCC(=O)OC | inactive | – |
| CC(O)CO (stereo not given) | inactive | – |
| O=C(O)Cc1cc(I)c(Oc2cc(I)c(O)c(I)c2)c(I)c1 | inactive | – |
| CC(=O)CC(C)(C)O | inactive | – |
| CCN(CC)CCNc1ccc(CNC=O)c2sc3ccc(OC)cc3c(=O)c12 | inactive | – |
| CCCCC(CC)COC(=O)CCCCC(=O)OCc1ccccc1 (stereo not given) | inactive | – |
| CC#C[C@]1(O)CC[C@H]2[C@@H]3CCC4=CC(=O)CCC4=C3[C@@H](c3ccc(N(C)C)cc3)C[C@@]21C | inactive | – |
| c1ccc2c(c1)Cc1ccccc1-2 | inactive | – |
| CCCCCCCCOC(=O)CCCCCCCCC(=O)OCCCCCCCC | inactive | – |
